The OligoGym collection
Also: reference of the scale not given here.

Each sequence was assayed against ANKRD22 (assay: pooled miR-30 sensor sort-seq; sequence = guide strand). Conditions: shRNA.
Work on TAGCATTAACTTCGACGCCAGC yielded a sensor-assay potency score (higher = more potent) of -1.11.
Sequence TTATTGTGGGGTCTGCACGGGC has a sensor-assay potency score (higher = more potent) of -0.753.
ATCTGTAGCATTAACTTCGACG was tested, and the sensor-assay potency score (higher = more potent) was -1.27.
Work on TATCCAGTGAGCTCTCACCATG yielded a sensor-assay potency score (higher = more potent) of -1.62.
Work on ATTAAAGCCATCTTGAACGTTG yielded a sensor-assay potency score (higher = more potent) of -0.412.
For TTTCTTCACAGCATAATGCAAG, the sensor-assay potency score (higher = more potent) was -0.597.
TAGCATTCGTACAAGAGCCTCA was tested, and the sensor-assay potency score (higher = more potent) was 0.13.

These sequences were tested against ANKRD23 in the same assay as above. Conditions: shRNA.
AAATCTTTCAAGTTTCTTCTTC was tested, and the sensor-assay potency score (higher = more potent) was 0.216.
For TTAAGATTCACTTTCTGGCGTT, the sensor-assay potency score (higher = more potent) was -0.127.
Sequence TAGAGCAGCAGTAGCTTCATGG has a sensor-assay potency score (higher = more potent) of -0.653.
For TGTCTCAGTCGCTTTTTCCGTC, the sensor-assay potency score (higher = more potent) was -0.0673.
For TTATCCAGATTAAATCTGGTAC, the sensor-assay potency score (higher = more potent) was -0.803.
TTCTCCACTTACCAACTGCTGA gave a sensor-assay potency score (higher = more potent) of -0.872.
In the case of TTCCAATTTCAGCTTCTCCCGG, the sensor-assay potency score (higher = more potent) is reported as -0.86.
TAATTTGAAACGTACAGACGGT showed a sensor-assay potency score (higher = more potent) of 0.00484.
In the case of TTCATGGCTTTGTAGCTGCCGT, the sensor-assay potency score (higher = more potent) is reported as -0.986.
With TCTTTCTCCACTTACCAACTGC the sensor-assay potency score (higher = more potent) was -0.293.
Work on TCTTTGAACCAAGTTTTCCAAG yielded a sensor-assay potency score (higher = more potent) of -1.3.
TTTTCCACATAGTAACAACAGC gave a sensor-assay potency score (higher = more potent) of -1.09.

The sequences below were run against ANKRD40 in the same assay as above. Conditions: shRNA.
For TAACAGGTAAGAGACCACCTGA, the sensor-assay potency score (higher = more potent) was -0.364.
Sequence TTGATCTGGATTAACACCCAGC has a sensor-assay potency score (higher = more potent) of -0.194.
Work on TATCATCAGAACCAGTTCCAGC yielded a sensor-assay potency score (higher = more potent) of -0.968.
In the case of TTGTCCTTCCTTAACAGAGTAT, the sensor-assay potency score (higher = more potent) is reported as -0.746.
Work on ATTATTTTCACTTATCATCAGA yielded a sensor-assay potency score (higher = more potent) of -0.625.
With TTTTGTGGTAAGAATTTCTTTG the sensor-assay potency score (higher = more potent) was -0.767.
In the case of TCGAGCAACATCCTTGTCCTTC, the sensor-assay potency score (higher = more potent) is reported as -0.697.
TTCACTTATCATCAGAACCAGT showed a sensor-assay potency score (higher = more potent) of -0.41.
TGATCTTCTCCACTTGATCTGG showed a sensor-assay potency score (higher = more potent) of -0.74.
TAACTTTCTGATCTTCTCCACT was tested, and the sensor-assay potency score (higher = more potent) was -1.02.
Work on TTGGAGTCGAGCAACATCCTTG yielded a sensor-assay potency score (higher = more potent) of -0.239.
Work on TTCCTTAACAGAGTATTGGGTA yielded a sensor-assay potency score (higher = more potent) of 0.698.

What follows are sequences tested against ANKRD53 in the same assay as above. Conditions: shRNA.
For TCTGATAGCAGCTTCTCTGAGA, the sensor-assay potency score (higher = more potent) was -0.337.
For TTTCTGAGTGCCAGCTTCCGGA, the sensor-assay potency score (higher = more potent) was -1.18.
TTCATCGAATGTGTCACGCAGG showed a sensor-assay potency score (higher = more potent) of -0.608.
For TAGTAGAGAAATGTCCTGCCAT, the sensor-assay potency score (higher = more potent) was -0.32.
TTTCTGATAGCAGCTTCTCTGA showed a sensor-assay potency score (higher = more potent) of -1.05.
TTGACCTTGATACTCAATCAGG was tested, and the sensor-assay potency score (higher = more potent) was -0.673.
In the case of TTCATTTTCGTCATCTCACGGG, the sensor-assay potency score (higher = more potent) is reported as 0.469.
With TTGCTAACATTCCACATTGTGG the sensor-assay potency score (higher = more potent) was -1.32.
